Drawing on ChEMBL document CHEMBL1961873, “Compounds: GSK PKIS; Assays: Nanosyn kinase panel” (2012), this text covers inhibition for two compounds.

Experiment [1] has as its target T1, Inhibitor of nuclear factor kappa-B kinase subunit epsilon (Homo sapiens) (UniProt Q14164).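 Note: reported values are averaged percent inhibition figures against human IKKε.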
T1 sequence (whole entry): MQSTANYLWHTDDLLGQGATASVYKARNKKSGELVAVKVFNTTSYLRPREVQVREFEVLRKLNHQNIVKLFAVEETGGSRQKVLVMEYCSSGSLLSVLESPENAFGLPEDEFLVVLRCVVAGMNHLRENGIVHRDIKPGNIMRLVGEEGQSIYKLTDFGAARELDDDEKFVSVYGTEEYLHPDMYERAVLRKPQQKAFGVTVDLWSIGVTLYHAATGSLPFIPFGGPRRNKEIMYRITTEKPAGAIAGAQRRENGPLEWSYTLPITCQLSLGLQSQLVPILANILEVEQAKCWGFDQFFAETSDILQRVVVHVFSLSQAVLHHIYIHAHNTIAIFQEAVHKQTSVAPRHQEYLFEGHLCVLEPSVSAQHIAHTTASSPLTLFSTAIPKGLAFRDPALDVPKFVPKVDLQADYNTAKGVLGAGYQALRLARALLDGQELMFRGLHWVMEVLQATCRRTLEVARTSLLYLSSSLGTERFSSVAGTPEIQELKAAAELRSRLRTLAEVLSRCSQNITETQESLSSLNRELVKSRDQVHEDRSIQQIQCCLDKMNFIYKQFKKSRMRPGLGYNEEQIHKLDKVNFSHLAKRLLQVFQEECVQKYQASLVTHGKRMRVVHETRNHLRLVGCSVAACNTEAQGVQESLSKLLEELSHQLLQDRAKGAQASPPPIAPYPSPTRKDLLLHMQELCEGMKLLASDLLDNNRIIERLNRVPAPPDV
To be noted: at 1 µM.

Experiment [2] deals with T2, Serine/threonine-protein kinase Nek1 (Homo sapiens) (UniProt Q96PY6).
T2 sequence (whole entry): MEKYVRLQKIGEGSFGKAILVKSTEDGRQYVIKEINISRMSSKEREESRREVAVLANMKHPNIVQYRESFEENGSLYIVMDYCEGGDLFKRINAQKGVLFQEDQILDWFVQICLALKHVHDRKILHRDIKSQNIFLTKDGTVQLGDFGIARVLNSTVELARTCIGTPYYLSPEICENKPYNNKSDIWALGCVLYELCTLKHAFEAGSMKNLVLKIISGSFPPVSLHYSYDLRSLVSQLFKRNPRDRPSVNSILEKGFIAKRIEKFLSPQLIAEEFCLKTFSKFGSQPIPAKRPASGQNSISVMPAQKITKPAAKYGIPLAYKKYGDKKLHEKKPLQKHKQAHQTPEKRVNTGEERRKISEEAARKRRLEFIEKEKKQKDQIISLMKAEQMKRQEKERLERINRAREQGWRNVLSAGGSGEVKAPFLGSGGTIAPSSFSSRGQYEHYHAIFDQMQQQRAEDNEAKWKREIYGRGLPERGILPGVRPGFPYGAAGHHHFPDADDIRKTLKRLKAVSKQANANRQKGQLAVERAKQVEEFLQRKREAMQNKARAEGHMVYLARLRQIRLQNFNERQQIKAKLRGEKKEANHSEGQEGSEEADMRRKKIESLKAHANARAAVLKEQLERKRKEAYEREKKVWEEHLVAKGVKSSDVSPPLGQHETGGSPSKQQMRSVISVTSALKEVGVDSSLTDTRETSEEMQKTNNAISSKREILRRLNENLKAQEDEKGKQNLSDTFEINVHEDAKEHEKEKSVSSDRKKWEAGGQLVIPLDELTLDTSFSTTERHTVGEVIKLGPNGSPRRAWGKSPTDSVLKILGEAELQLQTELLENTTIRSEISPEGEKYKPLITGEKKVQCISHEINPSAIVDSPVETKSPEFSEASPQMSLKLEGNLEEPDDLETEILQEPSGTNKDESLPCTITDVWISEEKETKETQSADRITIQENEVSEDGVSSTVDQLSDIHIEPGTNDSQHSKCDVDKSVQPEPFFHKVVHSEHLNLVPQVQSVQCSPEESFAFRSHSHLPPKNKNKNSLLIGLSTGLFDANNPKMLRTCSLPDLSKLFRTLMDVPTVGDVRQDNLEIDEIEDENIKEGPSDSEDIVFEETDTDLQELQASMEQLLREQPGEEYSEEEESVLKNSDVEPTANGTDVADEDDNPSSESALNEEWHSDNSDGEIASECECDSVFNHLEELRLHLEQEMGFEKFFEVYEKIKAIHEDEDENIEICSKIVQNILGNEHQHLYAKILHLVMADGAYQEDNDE
As to conditions: at 0.1 µM.

In experiment [3] the target is T2, Serine/threonine-protein kinase Nek1 (Homo sapiens). As to conditions: at 1 µM.
In experiment [4] the target is T3, Serine/threonine-protein kinase Nek2 (Homo sapiens) (UniProt P51955).
T3 sequence (whole entry): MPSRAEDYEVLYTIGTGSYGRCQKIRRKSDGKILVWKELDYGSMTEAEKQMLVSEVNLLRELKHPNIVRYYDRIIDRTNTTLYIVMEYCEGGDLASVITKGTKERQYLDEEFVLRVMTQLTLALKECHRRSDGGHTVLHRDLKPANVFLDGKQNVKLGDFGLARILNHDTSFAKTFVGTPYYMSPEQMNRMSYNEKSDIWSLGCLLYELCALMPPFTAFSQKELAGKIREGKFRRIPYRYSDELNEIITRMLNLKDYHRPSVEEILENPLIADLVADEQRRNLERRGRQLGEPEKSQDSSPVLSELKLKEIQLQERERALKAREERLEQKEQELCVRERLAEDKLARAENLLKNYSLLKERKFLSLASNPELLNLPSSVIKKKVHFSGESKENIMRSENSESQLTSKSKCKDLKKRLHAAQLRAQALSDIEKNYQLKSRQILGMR
As to conditions: at 0.1 µM.

Experiment [5] concerns the target T3, Serine/threonine-protein kinase Nek2 (Homo sapiens). To be noted: at 1 µM.
For experiment [6], the target named is Serine/threonine-protein kinase Nek6 (Homo sapiens) (UniProt Q9HC98). As to conditions: at 0.1 µM.
Experiment [7] has the same target. As to conditions: at 1 µM.
The target in experiment [8] is Serine/threonine-protein kinase Nek7 (Homo sapiens) (UniProt Q8TDX7). To be noted: at 0.1 µM.
Experiment [9] has the same target. To be noted: at 1 µM.
The target of experiment [10] is T4, Serine/threonine-protein kinase Nek9 (Homo sapiens) (UniProt Q8TD19).
T4 sequence (whole entry): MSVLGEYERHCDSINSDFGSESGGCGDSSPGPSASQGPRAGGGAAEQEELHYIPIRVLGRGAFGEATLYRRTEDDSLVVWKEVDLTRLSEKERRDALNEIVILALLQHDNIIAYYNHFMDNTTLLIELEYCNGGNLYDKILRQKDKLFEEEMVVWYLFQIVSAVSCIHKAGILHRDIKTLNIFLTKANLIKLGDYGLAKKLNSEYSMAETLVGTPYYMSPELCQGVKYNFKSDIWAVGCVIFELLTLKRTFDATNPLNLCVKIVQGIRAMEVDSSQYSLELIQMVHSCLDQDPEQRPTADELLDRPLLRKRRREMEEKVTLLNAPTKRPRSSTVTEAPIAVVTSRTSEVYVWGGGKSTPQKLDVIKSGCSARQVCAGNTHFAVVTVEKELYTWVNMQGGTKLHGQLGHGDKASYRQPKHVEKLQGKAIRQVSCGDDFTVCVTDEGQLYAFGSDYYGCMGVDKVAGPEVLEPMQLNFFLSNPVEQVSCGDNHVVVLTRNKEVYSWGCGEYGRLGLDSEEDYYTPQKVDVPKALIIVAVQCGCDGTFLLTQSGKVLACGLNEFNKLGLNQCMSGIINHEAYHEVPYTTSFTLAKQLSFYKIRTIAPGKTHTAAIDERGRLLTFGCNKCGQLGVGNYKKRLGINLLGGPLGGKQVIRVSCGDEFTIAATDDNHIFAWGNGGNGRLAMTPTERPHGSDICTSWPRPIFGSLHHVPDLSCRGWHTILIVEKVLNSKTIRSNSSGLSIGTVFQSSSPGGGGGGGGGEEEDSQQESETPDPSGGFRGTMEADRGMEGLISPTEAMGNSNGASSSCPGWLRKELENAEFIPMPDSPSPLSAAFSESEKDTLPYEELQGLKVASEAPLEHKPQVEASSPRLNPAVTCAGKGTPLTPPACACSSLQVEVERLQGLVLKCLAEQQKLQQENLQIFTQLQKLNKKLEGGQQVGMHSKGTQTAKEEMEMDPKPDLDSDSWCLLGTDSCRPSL
As to conditions: at 0.1 µM.

The target of experiment [11] is T4, Serine/threonine-protein kinase Nek9 (Homo sapiens). To be noted: at 1 µM.
The target in experiment [12] is Serine/threonine-protein kinase PLK1 (Homo sapiens) (UniProt P53350). As to conditions: at 0.1 µM.
For experiment [13] the target is unchanged. As to conditions: at 1 µM.
In experiment [14] the target is T5, Dual specificity protein kinase TTK (Homo sapiens) (UniProt P33981).
T5 sequence (whole entry): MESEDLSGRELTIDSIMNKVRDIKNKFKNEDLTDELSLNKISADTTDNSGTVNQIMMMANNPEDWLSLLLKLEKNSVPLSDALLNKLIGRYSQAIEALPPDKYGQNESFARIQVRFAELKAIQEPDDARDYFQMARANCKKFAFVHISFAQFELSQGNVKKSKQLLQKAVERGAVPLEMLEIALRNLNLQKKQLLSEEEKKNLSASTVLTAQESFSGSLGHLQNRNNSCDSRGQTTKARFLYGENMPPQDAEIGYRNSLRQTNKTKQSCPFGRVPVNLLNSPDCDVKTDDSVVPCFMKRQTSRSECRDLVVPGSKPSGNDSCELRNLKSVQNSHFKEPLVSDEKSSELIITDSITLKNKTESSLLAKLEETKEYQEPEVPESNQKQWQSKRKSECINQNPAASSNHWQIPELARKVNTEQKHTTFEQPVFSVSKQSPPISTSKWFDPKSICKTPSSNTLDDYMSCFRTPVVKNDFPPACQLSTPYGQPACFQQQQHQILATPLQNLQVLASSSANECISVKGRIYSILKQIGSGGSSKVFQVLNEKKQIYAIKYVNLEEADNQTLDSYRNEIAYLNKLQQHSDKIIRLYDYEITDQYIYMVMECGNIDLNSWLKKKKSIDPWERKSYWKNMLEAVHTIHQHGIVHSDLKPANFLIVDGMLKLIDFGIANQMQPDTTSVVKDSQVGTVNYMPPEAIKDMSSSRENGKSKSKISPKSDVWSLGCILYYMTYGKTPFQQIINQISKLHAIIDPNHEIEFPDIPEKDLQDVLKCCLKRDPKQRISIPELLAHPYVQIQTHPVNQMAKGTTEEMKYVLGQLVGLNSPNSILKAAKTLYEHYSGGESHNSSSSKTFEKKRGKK
As to conditions: at 0.1 µM.

The subject of experiment [15] is T6, Receptor-type tyrosine-protein kinase FLT3 (Homo sapiens), P36888 [D835Y].
T6 sequence (whole entry): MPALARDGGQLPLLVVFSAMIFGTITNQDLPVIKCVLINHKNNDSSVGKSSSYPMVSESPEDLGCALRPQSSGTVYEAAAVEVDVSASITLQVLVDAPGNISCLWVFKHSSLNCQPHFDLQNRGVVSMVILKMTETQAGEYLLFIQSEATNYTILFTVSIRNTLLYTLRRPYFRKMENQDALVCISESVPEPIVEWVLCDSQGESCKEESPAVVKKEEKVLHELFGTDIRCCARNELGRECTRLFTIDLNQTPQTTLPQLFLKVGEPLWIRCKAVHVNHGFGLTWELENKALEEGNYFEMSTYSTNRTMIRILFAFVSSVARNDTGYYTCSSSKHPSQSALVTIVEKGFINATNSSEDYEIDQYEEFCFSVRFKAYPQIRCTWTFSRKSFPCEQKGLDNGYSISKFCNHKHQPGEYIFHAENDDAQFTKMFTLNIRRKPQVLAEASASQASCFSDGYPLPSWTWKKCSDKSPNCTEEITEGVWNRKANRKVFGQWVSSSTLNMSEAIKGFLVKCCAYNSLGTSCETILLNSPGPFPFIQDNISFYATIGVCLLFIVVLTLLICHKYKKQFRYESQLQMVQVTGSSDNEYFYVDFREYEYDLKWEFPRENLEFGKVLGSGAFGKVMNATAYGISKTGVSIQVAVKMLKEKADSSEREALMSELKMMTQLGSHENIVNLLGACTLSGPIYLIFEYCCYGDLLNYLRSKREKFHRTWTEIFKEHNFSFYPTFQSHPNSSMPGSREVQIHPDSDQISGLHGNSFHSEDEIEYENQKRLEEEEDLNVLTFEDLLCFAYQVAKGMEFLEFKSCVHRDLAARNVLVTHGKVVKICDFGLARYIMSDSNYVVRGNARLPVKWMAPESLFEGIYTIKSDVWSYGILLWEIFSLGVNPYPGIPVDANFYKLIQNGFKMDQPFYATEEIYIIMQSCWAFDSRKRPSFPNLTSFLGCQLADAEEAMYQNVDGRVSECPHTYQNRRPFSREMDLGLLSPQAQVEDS
As to conditions: at 1 µM.

The target of experiment [16] is Vascular endothelial growth factor receptor 3 (Homo sapiens) (UniProt P35916). To be noted: at 0.1 µM.
The target is the same in experiment [17]. As to conditions: at 1 µM.
Experiment [18] concerns the target Macrophage colony-stimulating factor 1 receptor (Homo sapiens) (UniProt P07333). As to conditions: at 0.1 µM.
Experiment [19] shares this target. To be noted: at 1 µM.
In experiment [20] the target is Tyrosine-protein kinase Fyn (Homo sapiens) (UniProt P06241). As to conditions: at 0.1 µM.
Chain of Tyrosine-protein kinase Fyn (Homo sapiens) (P06241 2-537 limits assumed): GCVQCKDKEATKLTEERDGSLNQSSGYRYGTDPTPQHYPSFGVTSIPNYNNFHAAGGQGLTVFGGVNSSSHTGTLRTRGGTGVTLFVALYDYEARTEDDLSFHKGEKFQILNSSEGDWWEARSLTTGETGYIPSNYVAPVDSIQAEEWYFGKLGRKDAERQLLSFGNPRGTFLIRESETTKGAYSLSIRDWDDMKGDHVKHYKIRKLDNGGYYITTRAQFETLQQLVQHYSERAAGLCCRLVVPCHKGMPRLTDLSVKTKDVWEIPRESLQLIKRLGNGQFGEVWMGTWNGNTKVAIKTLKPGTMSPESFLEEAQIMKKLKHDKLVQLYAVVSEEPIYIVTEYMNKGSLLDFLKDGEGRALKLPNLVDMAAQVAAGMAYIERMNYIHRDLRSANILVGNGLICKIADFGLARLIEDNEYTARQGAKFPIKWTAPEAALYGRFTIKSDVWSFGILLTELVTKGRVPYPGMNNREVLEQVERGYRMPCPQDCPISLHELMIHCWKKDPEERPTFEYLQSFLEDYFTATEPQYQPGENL

Chain of Serine/threonine-protein kinase PLK1 (Homo sapiens) (P53350 whole entry): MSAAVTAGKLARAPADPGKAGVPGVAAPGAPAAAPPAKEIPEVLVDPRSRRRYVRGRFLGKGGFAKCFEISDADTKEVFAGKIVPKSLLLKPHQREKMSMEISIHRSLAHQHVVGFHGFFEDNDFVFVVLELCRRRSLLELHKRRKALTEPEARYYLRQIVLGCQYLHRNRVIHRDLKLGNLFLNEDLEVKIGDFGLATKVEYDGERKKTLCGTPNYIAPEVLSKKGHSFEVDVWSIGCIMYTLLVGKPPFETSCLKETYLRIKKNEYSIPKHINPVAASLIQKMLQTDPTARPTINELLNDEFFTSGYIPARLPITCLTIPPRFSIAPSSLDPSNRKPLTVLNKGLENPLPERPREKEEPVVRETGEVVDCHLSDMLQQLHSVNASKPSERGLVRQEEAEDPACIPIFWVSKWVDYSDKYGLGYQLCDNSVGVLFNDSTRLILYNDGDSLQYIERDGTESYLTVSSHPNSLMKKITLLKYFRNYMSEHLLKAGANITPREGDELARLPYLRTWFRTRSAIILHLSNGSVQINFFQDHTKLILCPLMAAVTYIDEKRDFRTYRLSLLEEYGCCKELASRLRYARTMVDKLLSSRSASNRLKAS
Chain of Serine/threonine-protein kinase Nek7 (Homo sapiens) (Q8TDX7 whole entry, looked up): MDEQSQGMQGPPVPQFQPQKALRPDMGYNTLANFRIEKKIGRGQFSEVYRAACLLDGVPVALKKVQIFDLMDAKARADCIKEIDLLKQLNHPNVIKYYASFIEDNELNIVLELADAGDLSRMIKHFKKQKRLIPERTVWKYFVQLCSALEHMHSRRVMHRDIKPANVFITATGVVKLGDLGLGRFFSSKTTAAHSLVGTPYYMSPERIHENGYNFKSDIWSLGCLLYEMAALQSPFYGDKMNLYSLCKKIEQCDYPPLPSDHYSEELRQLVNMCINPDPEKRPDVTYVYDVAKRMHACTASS
Chain of Macrophage colony-stimulating factor 1 receptor (Homo sapiens) (P07333 whole entry): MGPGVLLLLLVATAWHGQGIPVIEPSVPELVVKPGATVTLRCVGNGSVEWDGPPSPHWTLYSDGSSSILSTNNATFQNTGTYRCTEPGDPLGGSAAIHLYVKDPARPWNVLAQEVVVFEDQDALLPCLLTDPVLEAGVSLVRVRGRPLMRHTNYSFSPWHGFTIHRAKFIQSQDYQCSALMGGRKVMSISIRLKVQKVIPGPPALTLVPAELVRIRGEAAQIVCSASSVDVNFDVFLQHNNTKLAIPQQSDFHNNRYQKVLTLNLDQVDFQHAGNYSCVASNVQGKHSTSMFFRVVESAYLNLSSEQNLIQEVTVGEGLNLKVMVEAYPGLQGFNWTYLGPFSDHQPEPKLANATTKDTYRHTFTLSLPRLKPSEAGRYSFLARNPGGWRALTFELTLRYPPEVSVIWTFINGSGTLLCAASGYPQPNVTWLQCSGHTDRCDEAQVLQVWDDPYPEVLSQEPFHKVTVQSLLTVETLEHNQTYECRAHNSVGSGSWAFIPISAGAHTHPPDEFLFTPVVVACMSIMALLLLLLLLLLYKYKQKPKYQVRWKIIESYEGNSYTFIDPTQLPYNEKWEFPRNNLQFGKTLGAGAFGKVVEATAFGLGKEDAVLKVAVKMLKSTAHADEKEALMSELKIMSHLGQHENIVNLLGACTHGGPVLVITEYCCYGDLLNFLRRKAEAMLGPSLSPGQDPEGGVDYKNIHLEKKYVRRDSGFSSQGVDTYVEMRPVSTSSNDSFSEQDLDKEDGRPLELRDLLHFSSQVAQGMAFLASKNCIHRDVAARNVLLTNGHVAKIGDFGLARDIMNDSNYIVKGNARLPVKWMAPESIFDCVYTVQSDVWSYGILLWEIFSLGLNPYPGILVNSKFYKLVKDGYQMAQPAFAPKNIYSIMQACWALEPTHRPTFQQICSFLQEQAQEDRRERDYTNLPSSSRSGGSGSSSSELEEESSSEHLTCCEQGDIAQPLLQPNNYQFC
Chain of Vascular endothelial growth factor receptor 3 (Homo sapiens) (P35916 whole entry): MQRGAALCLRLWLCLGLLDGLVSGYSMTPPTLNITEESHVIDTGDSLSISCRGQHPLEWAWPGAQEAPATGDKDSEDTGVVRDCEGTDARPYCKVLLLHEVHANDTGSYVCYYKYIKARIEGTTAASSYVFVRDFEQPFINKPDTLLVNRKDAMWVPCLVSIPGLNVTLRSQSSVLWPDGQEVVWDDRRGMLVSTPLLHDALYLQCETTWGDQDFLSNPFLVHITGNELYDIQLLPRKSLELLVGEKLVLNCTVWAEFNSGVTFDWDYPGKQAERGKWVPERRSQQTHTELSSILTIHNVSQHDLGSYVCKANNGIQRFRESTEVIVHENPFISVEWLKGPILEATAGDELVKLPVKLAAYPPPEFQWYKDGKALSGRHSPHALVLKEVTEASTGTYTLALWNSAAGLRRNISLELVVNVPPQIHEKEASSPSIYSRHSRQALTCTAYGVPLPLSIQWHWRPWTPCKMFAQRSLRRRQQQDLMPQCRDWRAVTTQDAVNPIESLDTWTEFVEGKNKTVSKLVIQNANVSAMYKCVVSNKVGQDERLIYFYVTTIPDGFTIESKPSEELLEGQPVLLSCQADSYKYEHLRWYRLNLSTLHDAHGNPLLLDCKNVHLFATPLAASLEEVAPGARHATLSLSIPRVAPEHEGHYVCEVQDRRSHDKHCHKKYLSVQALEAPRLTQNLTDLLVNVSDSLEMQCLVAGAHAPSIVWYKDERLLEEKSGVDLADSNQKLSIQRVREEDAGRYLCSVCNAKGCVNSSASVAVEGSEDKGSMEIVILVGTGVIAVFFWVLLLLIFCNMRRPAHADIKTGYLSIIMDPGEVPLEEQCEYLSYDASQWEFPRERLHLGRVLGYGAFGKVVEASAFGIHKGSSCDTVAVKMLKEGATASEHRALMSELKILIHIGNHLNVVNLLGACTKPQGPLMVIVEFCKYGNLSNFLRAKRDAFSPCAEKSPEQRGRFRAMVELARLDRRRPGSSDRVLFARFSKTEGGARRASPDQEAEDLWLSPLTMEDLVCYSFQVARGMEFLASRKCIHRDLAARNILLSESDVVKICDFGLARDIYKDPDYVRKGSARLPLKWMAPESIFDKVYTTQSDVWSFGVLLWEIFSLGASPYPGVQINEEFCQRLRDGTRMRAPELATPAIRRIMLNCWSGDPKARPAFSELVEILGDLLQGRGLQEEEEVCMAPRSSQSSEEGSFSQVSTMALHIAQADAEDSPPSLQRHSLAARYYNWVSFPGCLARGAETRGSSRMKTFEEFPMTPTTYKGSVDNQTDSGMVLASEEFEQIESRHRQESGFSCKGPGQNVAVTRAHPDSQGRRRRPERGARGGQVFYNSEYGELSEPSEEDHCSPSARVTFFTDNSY
Chain of Serine/threonine-protein kinase Nek6 (Homo sapiens) (Q9HC98 whole entry): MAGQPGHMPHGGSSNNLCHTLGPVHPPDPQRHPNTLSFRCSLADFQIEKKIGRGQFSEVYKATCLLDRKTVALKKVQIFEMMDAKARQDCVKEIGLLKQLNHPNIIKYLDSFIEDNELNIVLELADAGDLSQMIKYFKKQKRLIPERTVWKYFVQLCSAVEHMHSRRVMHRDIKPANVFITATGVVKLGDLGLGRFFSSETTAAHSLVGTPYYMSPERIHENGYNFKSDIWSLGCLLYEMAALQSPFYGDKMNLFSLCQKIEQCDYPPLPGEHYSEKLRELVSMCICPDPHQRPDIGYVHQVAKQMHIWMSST

Take `O=C(Nc1n[nH]c2nc(-c3ccc(O)cc3)c(Br)cc12)C1CC1`: the inhibition in experiment [1] stood at 12.2%; in experiment [2], 3.52%; in experiment [3], 11.2%; in experiment [4], 6.4%; in experiment [5] it was 9%; in experiment [6], 3.51%. The inhibition in experiment [7] turned out to be 15.2%; in experiment [8], 13.2%; in [9], 46.3%; in experiment [10], 13.9%; in experiment [11] it was 13.2%; in [12] it was 6.21%. Moreover, the inhibition in experiment [13] turned out to be 5.59%; in experiment [14], 10.2%; in experiment [15], 27.1%; in experiment [16] it was 18.3%; in experiment [17] it was 60.9%; in [18], 3.87%. For the same compound, the inhibition amounted to 6.92% in experiment [19] and 5.98% in experiment [20].

With `CN(C)CCOc1ccc(-c2cc(-c3ccc4c(c3)CCC4=NO)c(-c3ccncc3)o2)cc1`, the inhibition in [1] was 0%; in experiment [2], 0.25%; in experiment [3], 0.32%; in experiment [4], -0.54%; in experiment [5], 0.32%; in experiment [6], -0.38%. Besides, the inhibition was -0.66% in [7]; -2.05% in [8]; 0.51% in experiment [9]; -0.48% in [10]; -0.58% in experiment [11]; 1.65% in [12]. The inhibition in experiment [13] is -0.86%; in experiment [14], 1.31%; in [15] it was -3.1%; in experiment [16], -0.84%; in experiment [17], -0.94%; in experiment [18], -3.24%. Also, the figures for the inhibition in [19] and in experiment [20] were -0.1% and 1.29%, respectively.
